A selection: hits, their analogues and other compounds. The true share with any hit is near 4.1%.
tim23-1 inh: tim23-1 yeast growth inhibition; S. cerevisiae tim23-1 growth, BacTiter-Glo luminescence, 24 h; inhibition, % at 20 µM; 330,000 tested, 1.3% active; AID 463212;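 active = growth inhibition of the mutant yeast at or above 50%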;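 also: temperature-sensitive mutant grown at 25 °C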
TIM10 inh: growth inhibitors of TIM10 yeast strain; S. cerevisiae TIM10 strain growth, BacTiter-Glo luminescence, 24 h; inhibition, % at 10 µM; 330,000 tested, 1.4% active; AID 463195;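 active = inhibition of 40% or more at the single tested concentration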;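 also: wild-type TIM10 isogenic control strain grown at permissive 25 °C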
NALP1 yeast inh: NALP1 inhibition; 280,000 tested, 0.61% active; S. cerevisiae NALP1/ASC/caspase-1 growth, X-gal OD620, 72 h; AID 2071; inhibition, % at 10 µM; in the data active = inhibition mostly above about 24%, no sharp cut-off; inactive = mostly below about 32%
PfHsp90 yeast 2: reduces growth (ATP signal) of yeast expressing P. falciparum Hsp90; AID 504621; inhibition, % at 9.4 µM; 310,000 tested, 0.32% active; S. cerevisiae expressing PfHsp90, BacTiter-Glo ATP, 48 h; yeast lacking PDR1 and PDR3 efflux regulators;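 active = every replicate shows inhibition above about 80%, whatever the replicate mean, limit read from the data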
tim10-1 inh: tim10-1 yeast growth inhibition; inhibition, % at 20 µM; S. cerevisiae tim10-1 ts strain growth, BacTiter-Glo, 24 h; 330,000 tested, 2.2% active;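 active = inhibition of at least 40%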;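 also: mutant grown at 25 °C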
NALP3 yeast inh: blocks the NALP3 inflammasome reconstituted in yeast; Yeast reconstituted NLRP3/ASC/caspase-1, beta-gal luminescence, 24 h; inhibition, % at 10 µM; 330,000 tested, 0.39% active;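 active = inhibition of 50% or more; inactive = inhibition below 50%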
tim10-1 conf: tim10-1 yeast growth inhibition, confirmed; 7,400 tested, 56% active; inhibition, % at 20 µM; AID 463213; shares compounds with tim10-1 inh; S. cerevisiae tim10-1 ts strain growth, BacTiter-Glo, 24 h;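 active = inhibition of yeast growth at or above a set limit in either of two repeat tests at 20 µM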;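 also: tim10-1 mutant grown at permissive 25 °C to find synthetic lethal compounds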
Of the large screens only hits and unclear results are named; the others gave an inactive call (follow-up assays come after a bar, where shown).

CCOc1ccc(-c2n[nH]c(C)c2Oc2ccc(OC)cc2)c(O)c1	tim10-1 inh 44 | tim10-1 conf 47
COc1ccc(C(CNC(=O)c2oc3ccc(Cl)cc3c2C)N2CCCCC2)cc1 (centres undefined)	tim10-1 inh 46.8 | tim10-1 conf inactive
O=C(CSc1nc2nc3c(cc2c(=O)n1-c1ccccc1)CCCC3)Nc1cccc2ccccc12	tim10-1 inh 43 | tim10-1 conf inactive
COc1cnc(-c2ccccn2)nc1Oc1cccc(C(F)(F)F)c1	tim10-1 inh 44.1 | tim10-1 conf inactive
CCCCn1c(N)c(N(CCOC)C(=O)c2cc3c(s2)CCC3)c(=O)[nH]c1=O	none (no result: NALP1 yeast inh, PfHsp90 yeast 2)
CC(OC(=O)C1CCCC1)C(=O)Nc1ccc(S(N)(=O)=O)cc1 (centres undefined)	none (no result: NALP1 yeast inh)
CCN(CC)CCNc1nc(-c2ccc(OC)cc2)c(-c2ccc(OC)cc2)s1	none
COc1cc(C(F)(F)F)nc(-c2ccccn2)n1	none
CCC1CN(C(=O)NCc2ccc(C)cc2)c2ccccc2O1 (centres undefined)	none
COc1ccc(NC(=O)C2C(c3ccccc3)C2(Cl)Cl)cc1 (centres undefined)	none
Cc1cc2ncn(C(=O)c3c(-c4ccccc4)noc3C)c2cc1C	tim10-1 inh 41 | tim10-1 conf inactive
CCCCCCOc1ccc(N2C(=O)CC(N3CCN(CCN=CC4C(=O)CC(C)(C)CC4=O)CC3)C2=O)cc1 (centres undefined)	tim10-1 inh 43 | tim10-1 conf 41
Cc1ccc(S(=O)(=O)N2CCN(C(=O)CCC(=O)Nc3ccc(F)cc3F)CC2)cc1	none (no result: NALP1 yeast inh)
CCc1ccc(C(=O)NNC(=O)C2CSC3(C)CCC(=O)N23)cc1 (centres undefined)	none (no result: NALP1 yeast inh, PfHsp90 yeast 2)
NS(=O)(=O)c1ccc(NC(=S)NCCc2ccccc2)cc1	none
COc1cnc(-c2ccccn2)nc1Sc1ccc(F)cc1	tim10-1 inh 41.5 | tim10-1 conf 34.2
CN1C[C@@H]2C(c3ccccc3)C3(c4ccccc4)CC2(C3)[C@H]1c1ccccc1 (some centres undefined)	tim10-1 inh 52 (no result: NALP1 yeast inh) | tim10-1 conf 32
CC(=O)[C@H]1CC[C@H]2[C@@H]3CC=C4C[C@@H](O)CC[C@]4(C)[C@H]3CC[C@]12C	none (no result: NALP1 yeast inh)
O=C1c2ccccc2S(=O)(=O)c2cc(C(=O)N3CCN(c4ccc(Cl)cn4)CC3)ccc21	tim10-1 inh 44 (no result: NALP1 yeast inh) | tim10-1 conf 42
Cc1c(Cl)c([N+](=O)[O-])nn1Cc1ccc(C(=O)Nc2ccc(Cl)cn2)o1	tim10-1 inh 46.6 | tim10-1 conf 34.2
Cc1ccc(NC(=S)N(CCN2CCOCC2)Cc2ccccc2F)cc1	none
c1ccc(-c2ccccc2-c2nc(-c3cccnc3)no2)cc1	tim10-1 inh 45 | tim10-1 conf inactive
CN1/C(=C\C(=O)COC(=O)CN2C(=O)C3CC=CCC3C2=O)C(C)(C)c2ccccc21 (centres undefined)	tim10-1 inh 41.7 | tim10-1 conf inactive
CCOc1cccc(C(=O)NC(=S)Nc2cccnc2)c1	none
Cc1ccc(-c2cnc(-c3ccncc3)o2)cc1	none (no result: PfHsp90 yeast 2)
COC(=O)C(NC(=O)CCc1nnc2ccc(N3CCCCC3)nn12)C(C)C (centres undefined)	none
CCOC(=O)c1cnc(-n2nc(C)cc2C)nc1NNc1ncc(-c2ccccc2)cn1	tim10-1 inh 54 (no result: PfHsp90 yeast 2) | tim10-1 conf inactive
Cc1cccc(N2CCN(S(=O)(=O)c3ccc4c(c3)OCCO4)CC2)c1C	tim10-1 inh 46 | tim10-1 conf 32
CC1CCC(NC(=O)c2ccc(COc3ccccc3)o2)CC1 (centres undefined)	none (no result: NALP1 yeast inh)
CC1C(=O)C(C)C(c2ccc(Br)cc2)NC1c1ccc(Br)cc1 (centres undefined)	tim10-1 inh 48 | tim10-1 conf inactive
COc1ccc(F)cc1S(=O)(=O)n1nnc2ccccc21	tim10-1 inh 50 | tim10-1 conf 41
CCOc1ccc(C(C)C)cc1S(=O)(=O)n1ccnc1C	tim10-1 inh 41 | tim10-1 conf inactive
COC(=O)c1ccc(OC(=O)CS(=O)c2ccccc2[N+](=O)[O-])cc1 (centres undefined)	tim10-1 inh 55.4 | tim10-1 conf 35.5
CS(=O)(=O)c1ccc(C(=O)Nc2ccc(S(=O)(=O)N3CCCCC3)cc2)cc1	none (no result: NALP1 yeast inh)
Cc1cccc(C)c1OCC(=O)Nc1cccc(S(=O)(=O)N2CCCC2)c1	none (no result: NALP1 yeast inh, PfHsp90 yeast 2)

High-throughput results deposited in PubChem by several laboratories.
